Only some compounds are listed: those with a hit (about 19% of all), similar ones and a draw of the others.
ELG1 repair inh = blocks ELG1-dependent DNA repair in HEK293T cells | AID 504467 | HEK293T ELG1-luciferase reporter, luminescence, 16 h; DNA damage induced by 5-fluorouridine | Potency, µM (titrated, usually from 46.1 µM), for inactives: top-dose activity change, negative = inhibition, usual class: inhibitors | 2.3% of 330,000 active; note: potency is the fitted concentration of half-maximal effect; nearly all actives have a fitted effect of over 55% in size
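HEK293T cells expressing luciferase-tagged ELG1 (2,000/well) received 5-Fluorouridine plus compound or DMSO for 16 hr at 37 °C. Luciferase was read by ONE-Glo luminescence after 30 min at room temperature.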
DT40 TDP1 CPT = growth inhibition of DT40 Tdp1-/-;hTDP1 cells with camptothecin (screen for TDP1 inhibitors) | Potency, µM (series often up to 46.2 µM), for the others: at the highest dose activity change, negative = growth inhibition, most hits filed as inhibitors | chicken DT40 Tdp1-/-;hTDP1 cells + 20 nM CPT, ATP luminescence, 48 h | 12% of 420,000 active; note: potency is the fitted concentration of half-maximal effect; nearly all actives have a fitted effect of over 55% in size
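Chicken DT40 Tdp1-/- cells complemented with human TDP1, 400 cells/well, exposed to compounds plus 20 nM camptothecin for at least 48 h at 37 C; viability read as ATP content by CellTiter-Glo luminescence.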
TDP1 cell noCPT = qHTS for Inhibitors of human tyrosyl-DNA phosphodiesterase 1 (TDP1): qHTS in cells in absence of CPT. DT40 Tdp1-/- hTDP1 cells, no CPT, ATP luminescence, 48 h. Potency, µM (doses to about 46.2 µM), for the others: at the top dose activity change, negative = growth inhibition, usual class: inhibitors. 15% of 420,000 active; note: potency is the fitted concentration of half-maximal effect; nearly all actives have a fitted effect of over 55% in size
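Stably hTDP1-transfected Tdp1-null chicken DT40 cells were treated with library compounds minus camptothecin and grown for at least 48 hr at 37 °C, after which cellular ATP was quantified by luminescence.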
IL1B secr inh = inhibitors of inflammasome signaling (IL-1 beta secretion). activity change, % at 57.5 µM. THP-1 LPS/ATP IL-1B secretion, AlphaLISA, 16 h; hits give low values. 4.7% of 360,000 active. AID 743279; in the data active = activity change below about -50%; inconclusive = mostly about -30% to -49%
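THP-1 cells pretreated 1 hr with compounds (up to 57.5 uM final), then stimulated with LPS (250 ng/mL final) plus ATP (1.25 mM final); secreted IL-1B measured by AlphaLISA after 16 hr, decreased signal indicating inhibition.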
HT1080 IDH1KD tx = kills HT-1080 cells with IDH1 knockdown | HT-1080 IDH1 knockdown viability, ATP luminescence, 48 h | Potency, µM (top dose mostly 46.1 µM), for inactives: at the highest dose activity, negative = toxicity, actives largely listed as cytotoxic | 2% of 360,000 active | AID 686971;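 note: potency is the fitted concentration of half-maximal effect; 0% = DMSO wells and -100% = cell-free medium wells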
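Using the IDH1-knockdown HT-1080 line run in the same batch and compound series as the NT line, viability after 48 h at 37 °C was determined by CellTiter-Glo luminescence and expressed as % activity.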
HT1080NT lethal = kills 2HG-producing HT-1080-NT fibrosarcoma cells. HT-1080-NT fibrosarcoma viability, CellTiter-Glo ATP luminescence, 48 h. Potency, µM (doses to about 46.1 µM), for inactives: at the top dose activity, negative = less viability, usual class: cytotoxic. 1.6% of 360,000 active. AID 686970;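 note: NT is the 2HG producing partner of a matched IDH1 knockdown line; potency is the fitted concentration of half-maximal effect; 0% = DMSO-treated cells and -100% = media-only wells without cells; nearly all actives have a fitted effect of over 55% in size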
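Toxicity toward the 2HG-producing NT line was scored as %Activity, normalised to DMSO and no-cell wells, from CellTiter-Glo luminescence after 48 hours' treatment.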
* marks the source's active call; other numbers are inactive results; i = inactive; ? = inconclusive; · = not tested or not shown; [ ] = another dose, or the depositor's remark. Unless noted, calls come from the whole dose curve; as a rule, active = well fitted curve in the direction sought with a large enough effect; inconclusive = small, poorly fitted or top-dose-only effect, or another doubt; inactive = no such curve, though single readings can be large; an effect the other way counts as inactive or inconclusive. Unless noted, % is set by controls: 0 for no effect and ±100 for the full control effect.

SMILES	ELG1 repair inh	DT40 TDP1 CPT	TDP1 cell noCPT	IL1B secr inh	HT1080 IDH1KD tx	HT1080NT lethal
O=C1N(C2CCCC2)C[C@@H]2C[C@@H](c3cccn3-c3nccs3)N3CCC[C@@]123	7%	-17%	-27%	-79*	-3%	1%
COCCCNS(=O)(=O)c1cc2c3c(c1)C(C)C(=O)N3CCC2 (stereo unspecified)	8%	-4%	-23%	0	0%	6%
CCOC(=O)N1CCN(C(=O)C2CCCN(Cc3nc(-c4ccc(Cl)cc4)oc3C)C2)CC1 (stereo unspecified)	4.6µM*	9.2µM*	5.8µM*	?	-22%	?
COc1ccc(-c2csc(C(NC(C)=O)c3cccc(F)c3)n2)cc1 (stereo unspecified)	·	?	16µM*	-10	4%	-4%
CCO[C@H]1[C@H](NC(=O)c2cccnc2)c2ccccc2C12CCN(C(=O)c1cc(C)n(C)n1)CC2	·	-8%[9.04 µM]	-10%	·	·	·
COc1cc(C=NNc2ccccc2)ccc1OC(=O)c1ccccc1	·	?	18µM*	0	?	?
Cc1ccc(C(=O)NCC(=O)OCC(=O)NCC(F)(F)F)cc1	4%	11%	3%	-7	17%	14%
CCCCNC(=O)C1CCCN1S(=O)(=O)c1cccc2nsnc12 (stereo unspecified)	-4%	-13%	0%	22	8%	-14%
O=c1c(-c2ccc(Cl)cc2)nc2cnc(N3CCNCC3)nc2n1Cc1cccs1	·	6.5µM*	21µM*	·	·	·
Cc1ccc(NC(=O)Cn2nc(-c3ccco3)ccc2=O)cc1Cl	-12%	-4%	0%	?	-2%	-12%
c1ccc2c(N3CCNCC3)nc(-c3ccc4c(c3)OCO4)nc2c1	·	?	21µM*	·	·	·
COC(=O)c1cn(CC(=O)N2CCCCCC2)c2ccccc12	1%	-1%	3%	-2	1%	4%
Cc1ccc2occ(/C=C/C(=O)c3ccccc3O)c(=O)c2c1	-2%	18µM*	?	-1	7%	7%
Cc1nc(-c2ccc(Cl)cc2)sc1C1(C)CC(c2ccc(F)cc2)=NO1 (stereo unspecified)	?	-9%	-10%	7	16%	8%
O=C(NCCCCNC(=O)c1cccs1)c1cccs1	-5%	4%	-14%	-1	19%	3%
COc1cccc(CNS(=O)(=O)c2ccc3c(c2)CC(C)N3C(=O)C2CC2)c1 (stereo unspecified)	-16%	21µM*	10µM*	2	-21%	?
Cc1cccc(OCc2nnc(SCC(=O)N3CCCC3)o2)c1	5%	4%	-4%	18	22%	0%
Clc1ccc(-n2cccc2CN2CCc3nnc(Cc4ccccc4)n3CC2)nc1	·	4%	-14%	·	·	·
CCOc1ccc(CCNC(=O)CCc2c(C)nc3c4c(C)cc(C)nc4nn3c2C)cc1	·	5%	-15%	·	·	·
COCc1nc2ccccc2n1CCCOc1ccccc1	7%	23µM*	26µM*	16	5%	5%
COc1cccc(C(=O)Nc2cccc(C(=O)OCc3cc(=O)n4nc(C5CC5)sc4n3)c2)c1	·	?	3.7µM*	·	·	·
COc1cccc(-c2ccc(NC(=O)C3CCCN(Cc4cnc(C)n4C)C3)cc2)c1 (stereo unspecified)	1%	?	?	-16	-19%	-10%
COc1ccc(-c2cc(C(=O)N/N=C(\C)c3cccnc3)c3ccccc3n2)c(OC)c1	17%	10µM*	13µM*	-1	4%	-1%
O=C(NCC(c1cccnc1)N1CCN(c2ccc(F)cc2)CC1)c1ccc2c(c1)OCO2 (stereo unspecified)	?	16µM*	8.2µM*	-15	-6%	-6%
c1ccc2c(-c3[nH]ncc3CNCCCn3ncc4ccccc43)cccc2c1	-5%	18µM*	12µM*	?	?	?
SMILES	ELG1 repair inh	DT40 TDP1 CPT	TDP1 cell noCPT	IL1B secr inh	HT1080 IDH1KD tx	HT1080NT lethal
Cc1csc(C(C)N(C)C(=O)c2cnn(-c3nccc(-c4cc(C)sc4C)n3)c2C)n1 (stereo unspecified)	·	-6%[9.04 µM]	?	·	·	·
COc1ccc(NC(=O)c2ccc(Cl)nc2)cc1S(=O)(=O)N1CCOCC1	?	16µM*	23µM*	36	-22%	-3%
CN(C)CCC(=O)N1C/C(=C/c2ccccc2)C(=O)/C(=C\c2ccccc2)C1	·	1.8µM*	1.8µM*	-100*	0.58µM*	?
O=S(=O)(Nc1nc2ccccc2nc1NCc1ccco1)c1ccc(Cl)cc1	0%	?	?	26	?	?
CCN1CCN(C(c2ccc(OC)cc2)c2c(O)cc(C)n(CCOC)c2=O)CC1 (stereo unspecified)	·	5%	6%	·	·	·
Cc1[nH]c(=O)[nH]c(=O)c1S(=O)(=O)Nc1cccc(Cl)c1C	·	-1%	11%	·	·	·
O=C(Cc1ccc(Cl)cc1)N1CCN(c2ccc(F)cc2)CC1	-24%	?	?	-16	-8%	2%
Cc1ccc(S(=O)(=O)N(C)C)cc1NC(=O)COC(=O)Cc1ccsc1	8%	1%	2%	17	-5%	0%
Cc1cc(NC(=O)Nc2ccc(F)c(Cl)c2)no1	-27%	-27%	-10%	-24	-25%	0%[9.24 µM]
COC(=O)C1=C(C)NC(=S)N(C(C)=O)C1c1ccc(OC)c(OC)c1 (stereo unspecified)	-5%	-8%	-2%	0	?	?
CCOC(=O)Cc1csc(NC(=O)Nc2ccc(C)cc2)n1	-2%	-26%	?	?	-10%	7.3µM*
CCOC(=O)N1CCN(C(=O)CSCC(=O)N=c2sc3ccccc3n2C)CC1	·	16µM*	?	-18	8%	12%
O=C(Nc1cccc(Cl)c1Cl)c1cc(S(=O)(=O)NCc2ccc3c(c2)OCO3)ccc1F	·	5%	-1%	·	·	·
Cc1ccc(NNC(=S)Nc2ccc(C(C)C)cc2)c(C)c1	19%	?	16µM*	-109*	-14%	-5%
COc1ccc(/C=N/Nc2ncnc3c2[nH]c2ccccc23)c(OC)c1OC	14%	-15%	-29%	16	-3%	-4%
O=c1[nH]c(C2CCN(S(=O)(=O)c3ccc(F)cc3)CC2)nc2c1nnn2Cc1ccc2c(c1)OCCO2	26µM*	?	?	?	0%	?
CCCCCCCCN1C(=O)[C@H](CC(=O)NCCCOCCCC)C[C@@]2(C(=O)OCC)CCCC=C12	·	13µM*	16µM*	-16	?	?
C=CC[C@H]1CC(C)=C[C@H](CC=C)N1C(=O)c1cc(COc2ccccc2SC)on1	-7%	?	15µM*	i	-10%	3%
CCSc1nc2c(c(=O)n1Cc1ccccc1)SC(C)C2 (stereo unspecified)	-7%	12µM*	?	?	-14%	0%

Screening data as filed in PubChem BioAssay.
